Screening results deposited in PubChem by several laboratories.
LMP1 NFkB inh – EBV LMP1-driven NF-kappaB luciferase reporter inhibitors, primary screen, cell-based, luminescence, single point. AID 504558, 2011. LMP1-induced NF-kappaB luciferase reporter cells. inhibition, % at 12.5 µM. hit rate 0.69% among 350,000; in the data active means inhibition above about 41%; inconclusive means no clear call, values can overlap the other calls;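 further: 0% = neutral control wells and 100% = reference inhibitor control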
HIF-2a inh – HIF-2a reporter inhibitors, primary screen, luminescence, 786-0 RCC cells; 786-0 RCC cells HIF-2a reporter, luciferase luminescence, overnight; hit rate 0.72% among 360,000; inhibition, % at 18.8 µM;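 active means inhibition of the luminescence signal of 40% or more relative to plate controls, in a single-dose primary screen at 18.75 µM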
TRPM1 prom inh – inhibitors of MITF-dependent TRPM1 promoter reporter, primary screen, cell-based, SK-MEL-5, single point, luciferase; SK-MEL-5 TRPM1 promoter luciferase, 24 h; inhibition, % at 12.5 µM; hit rate 0.83% among 330,000; AID 488899, 2010;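 active means mean inhibition across replicates of 60% or more, whatever share of single replicates reaches that level; inconclusive means some that reach 60%, reason not given; inactive means mean inhibition across replicates below 60%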
KKLEB cytotox – cytotoxicity in KKLEB CF airway cells, primary screen, cytotoxicity control for CF NF-kB inhibitor project, cell-based, uHTS, fluorescence assay plates; KKLEB CF airway cells viability, ATPlite luminescence, overnight; hits give low values; cells stimulated with P. aeruginosa culture filtrate; AID 602141, 2011; activity change (cytotoxicity), % at 5 µM; hit rate 0.36% among 360,000;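 active means corrected activity change at or below -50% at 5 µM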
Peg3 promoter – Peg3 promoter-driven luciferase inhibitors, primary screen, cell-based, HeLa, luciferase luminescence; inhibition, % at 20 µM; AID 588405, 2011; HeLa PEG-Prom luciferase reporter, overnight; hit rate 1.7% among 360,000;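 active means inhibition of at least 50% at 20 µM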
CF NFkB block – inhibitors of PAF-induced NF-kB signaling, primary screen, cell-based, GFP fluorescence, uHTS; KKLEB NF-kB-GFP reporter, GFP fluorescence overnight; inhibition, % at 5 µM; hit rate 0.86% among 360,000;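 active means at least 50% inhibition at 5 µM, scaled per plate between neutral and stimulator controls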;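 further: PAF is a Pseudomonas aeruginosa culture filtrate used as stimulus; plate controls were PAF-stimulated DMSO wells for no effect and unstimulated DMSO wells for full effect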
Active calls of the source: *; ? = inconclusive; · = no result shown. Only some compounds are listed: those with a hit (about 3% of all), similar ones and a draw of the others.

SMILES | LMP1 NFkB inh | HIF-2a inh | TRPM1 prom inh | KKLEB cytotox | Peg3 promoter | CF NFkB block
O=[N+]([O-])c1cccc(NP(=O)(N2CC2)N2CC2)c1 | 7 | 8 | -8 | 11 | 10 | -24
Cc1cc(C)cc(N2C(=O)NC(=O)/C(=C/c3cccn3-c3ccc(Cl)cc3)C2=O)c1 | -10 | 43* | 51 | 1 | 99* | 61*
O=C(NN=Cc1ccc(N(CCCl)CCCl)cc1)c1cccnc1 | 47* | -32 | -2 | -10 | -22 | 12
Oc1c(Cl)cc(Cl)cc1CN1CCN(Cc2ccccc2)CC1 | -2 | -17 | 4 | 8 | 13 | -4
Cn1c(O)c(C=Nc2ccc(F)cc2)c(=O)[nH]c1=O | -3 | 7 | 9 | 13 | 74* | -11
O=c1[nH]c2ccccc2n1C1CCN(C(c2ccccc2OC(F)(F)F)c2nnnn2Cc2ccccc2)CC1 (stereo not given) | · | -51 | · | -54* | 92* | 82*
N#Cc1cn(C2OC(CO)C(O)C2O)c2ncnc(N)c12 (stereo not given) | -181 | 31 | 59 | -34 | 96* | 96*
Cc1ccccc1C(=O)N1Cc2ccccc2-n2nncc2C1 | 5 | 2 | · | -6 | 9 | -12
CC12CC[C@H]3[C@@H](CCC4(O)C[C@H](O)CCC34/C=N/NC(=O)Cc3ccccc3)C1(O)CCC2C1=CC(=O)OC1 (stereo not given in full) | -1 | 2 | 2 | 5 | 19 | 9
C#C[C@]1(O)CC[C@H]2[C@@H]3CCC4=Cc5nc6nc7ccccc7n6cc5C[C@]4(C)[C@H]3CC[C@@]21C | -45 | 21 | -3 | 26 | 66* | -22
Oc1c(Br)c(Br)c(Br)c(Br)c1Br | 7 | -38 | 2 | -7 | 48 | 48
Nc1ccc(C2(c3ccc(N)cc3)c3ccccc3-c3ccccc32)cc1 | 3 | 27 | 4 | -57* | 27 | 75*
CSCCC(c1nnnn1Cc1ccccc1)N1CCC(n2c(=O)[nH]c3ccccc32)CC1 (stereo not given) | · | -17 | · | -104* | 65* | 87*
N#CC(Br)Br | -7 | 9 | -5 | 7 | -1 | 1
CCN1C[C@]2(C)CC[C@H](O)[C@]34C1[C@H](C[C@H]23)[C@@]1(O)C[C@H](OC)[C@H]2C[C@@H]4[C@@H]1C2O (stereo not given in full) | 90* | 5 | -5 | -10 | 6 | -12
COC1/C=C/C=C(\C)Cc2cc(O)c(Cl)c(c2)N(C)C(=O)CC(OC(=O)C(C)C)C2(C)OC2C(C)C2CC1(O)NC(=O)O2 (stereo not given) | 13 | 35 | 59 | -23 | -22 | 58*
CCN(CC)C(=O)c1ccc(NC(=O)c2cccc(C(F)(F)F)c2)cc1 | -3 | -32 | -15 | -2 | -29 | 1
COC(=O)C1=C(c2ccc(S(C)(=O)=O)cc2)C[C@@H]2CC[C@H]1N2C(=O)N1CCOCC1 | 2 | 1 | -3 | 1 | -4 | 16
O=c1[nH]c2ccccc2n1C1CCN(C(c2cccc3ccccc23)c2nnnn2-c2ccc3c(c2)OCCO3)CC1 (stereo not given) | · | -19 | · | -85* | 71* | 84*
Cc1ccc2c(C)c3ccc4ccccc4c3c[n+]2c1 | -5 | 0 | 68* | 6 | 55* | -126
C[C@H]1C/C=C/[C@H]2[C@H](O)[C@H](C)[C@@](C)(O)[C@H]3[C@H](Cc4ccccc4)NC(=O)[C@]32[C@H](O)/C=C/[C@](C)(O)C1 | · | -1 | · | -17 | 15 | -8
COC(=O)C1=C(c2cccc(C#N)c2)C[C@@H]2CC[C@H]1N2C(=O)NCCOc1ccccc1Cl | -7 | -27 | -22 | 14 | -25 | -8
CCOC(=O)[C@]12Cc3cc(C)ccc3[C@H]1N(CCC(=O)OC)C(=O)c1ccccc12 | · | 25 | · | · | · | ·
Cc1ccc(C[n+]2c(-c3ccc(C)cc3)cc(-c3ccc(C)cc3)cc2-c2ccc(C)cc2)cc1 | ? | 90* | 96* | -64* | 97* | 57*
CSCCC(c1nnnn1C1CCCC1)N1CCC(n2c(=O)[nH]c3ccccc32)CC1 (stereo not given) | · | -17 | · | -4 | 27 | 1
SMILES | LMP1 NFkB inh | HIF-2a inh | TRPM1 prom inh | KKLEB cytotox | Peg3 promoter | CF NFkB block
COc1cc2c(c(OC)c1OC)-c1ccc(O)c(=O)cc1C(NC(C)=O)CC2 (stereo not given) | 0 | -8 | 51 | -18 | -34 | 54*
Nc1ccc(-c2ccccc2)cc1 | -10 | -22 | -35 | 1 | -34 | -12
COc1ccc(CCNCc2cc(OC)cc(OC)c2)cc1 | 5 | 10 | · | -4 | 9 | 23
CN(C)c1ccc(C=C2C(=O)NC(=O)NC2=O)cc1 | -2 | 5 | -11 | 13 | 12 | -6
O=C1NCN(c2ccccc2)C12CCN(C(CCc1ccccc1)c1nnnn1Cc1ccccc1)CC2 (stereo not given) | · | -45 | · | -39 | 59* | 23
CN1/C(=C\C=C2C(=O)NC(=O)NC2=O)C(C)(C)c2ccccc21 | 1 | 3 | -13 | -11 | 10 | 3
Cc1cccc(C)c1-n1nnnc1C(C1CC1)N1CCC(n2c(=O)[nH]c3ccccc32)CC1 (stereo not given) | · | -7 | · | 11 | 51* | -34
CNc1ccc2nc3ccccc3[n+](C)c2c1 | 4 | -11 | 72* | 5 | 39 | -61
Nc1ccc(Cc2ccc(N)cc2)cc1 | -4 | 0 | 2 | -1 | -9 | -12
O=c1[nH]c2ccccc2n1C1CCN(C(CCc2ccccc2)c2nnnn2C2CCCCC2)CC1 (stereo not given) | · | -84 | · | -69* | 98* | 86*
CCC(c1nnnn1-c1ccc2c(c1)OCCO2)N1CCC2(CC1)C(=O)NCN2c1ccccc1 (stereo not given) | · | 9 | · | -41 | 12 | 14
C#CC1(O)CCC2C3CCC4=C/C(=N/OCC(=O)NCC(=O)NC(C(=O)O)C(C)C)CC[C@]4(C)C3CC[C@@]21C (stereo not given in full) | 6 | 14 | · | 4 | -22 | 22
CC1Oc2cc3c(-c4c(O)cc(O)c5c(O)c6c(cc45)OC(C)C(C)C6=O)c(O)cc(O)c3c(O)c2C(=O)C1C (stereo not given) | 29 | -8 | 82* | -56* | 70* | 67*
Cn1cc(/C=C2\C(=O)NC(=O)N(c3ccccc3)C2=O)c2ccccc21 | 10 | 5 | -17 | -4 | 22 | -1
